The values that follow come from PubChem BioAssay (NCATS).

Results filed as inconclusive are left out. The source made the active and inactive calls. The call rests on the fitted dose curve; in most records, active means well fitted curve in the direction sought with a large enough effect; inconclusive means small, poorly fitted or top-dose-only effect, or another doubt; inactive means no such curve, though single readings can be large; an effect the other way counts as inactive or inconclusive.

The nature of assay [1]: qHTS of pediatric cancer cell lines to identify multiple opportunities for drug repurposing: Primary screen for BT-37 cells (AID 1347094). The essentials:
(§1)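 Primary screen of approved and investigational compounds on cells in growth media at 37 degrees C, 5% CO2. MIPE set at 11-point and NPC set at 8-point dilutions; viability scored by ATP-based luminescence at 48 hours.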
On the technique in general: Quantitative high-throughput screening tests each substance at several concentrations.

Assay [2] can be described thus: qHTS of pediatric cancer cell lines to identify multiple opportunities for drug repurposing: Primary screen for NB-EBc1 cells (AID 1347095). The essentials: as §1
The nature of assay [3]: qHTS of pediatric cancer cell lines to identify multiple opportunities for drug repurposing: Primary screen for Saos-2 cells (AID 1347097). Further: nearly all actives have a fitted effect of over 40% in size. The essentials:
as §1

Assay [4] can be described thus: qHTS of pediatric cancer cell lines to identify multiple opportunities for drug repurposing: Primary screen for NB1643 cells (AID 1347099). Further: nearly all actives have a fitted effect of over 50% in size. The essentials: as §1
Assay [5] in a line: qHTS of pediatric cancer cell lines to identify multiple opportunities for drug repurposing: Primary screen for LAN-5 cells (AID 1347100). The essentials:
(§2)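 Cells (500-1,000/well) rested 5 h, then received compounds for 48 h; metabolically active cells were measured by CellTiter-Glo luminescence. Final concentrations spanned up to 46 µM (MIPE, 11-point) or 0.59 nM-46 µM (NPC, 8-point) in primary screens, 11-point in follow-ups.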

The nature of assay [6]: qHTS of pediatric cancer cell lines to identify multiple opportunities for drug repurposing: Primary screen for BT-12 cells (AID 1347101). Further: nearly all actives have a fitted effect of over 25% in size. The essentials: as §2
The nature of assay [7]: qHTS of pediatric cancer cell lines to identify multiple opportunities for drug repurposing: Primary screen for Rh18 cells (AID 1347102). Further: nearly all actives have a fitted effect of over 65% in size. The essentials: as §2
Assay [8] in a line: qHTS of pediatric cancer cell lines to identify multiple opportunities for drug repurposing: Primary screen for OHS-50 cells (AID 1347103). Further: nearly all actives have a fitted effect of over 40% in size. The essentials:
as §2

Assay [9] is described as follows: qHTS of pediatric cancer cell lines to identify multiple opportunities for drug repurposing: Primary screen for RD cells (AID 1347104). Further: nearly all actives have a fitted effect of over 55% in size. The essentials: as §1
Assay [10] can be described thus: qHTS of pediatric cancer cell lines to identify multiple opportunities for drug repurposing: Primary screen for Rh30 cells (AID 1347107). Further: nearly all actives have a fitted effect of over 75% in size. The essentials: as §2
Assay [11] is described as follows: qHTS of pediatric cancer cell lines to identify multiple opportunities for drug repurposing: Primary screen for Rh41 cells (AID 1347108). Further: nearly all actives have a fitted effect of over 70% in size. The essentials:
as §1

Assay [12] is described as follows: qHTS of pediatric cancer cell lines to identify multiple opportunities for drug repurposing: Primary screen for U-2 OS cells (AID 1347096). Further: nearly all actives have a fitted effect of over 50% in size. The essentials:
as §2

Assay [13] is described as follows: qHTS of pediatric cancer cell lines to identify multiple opportunities for drug repurposing: Primary screen for SK-N-SH cells (AID 1347098). Further: nearly all actives have a fitted effect of over 65% in size. The essentials: as §2
Assay [14] can be described thus: qHTS of pediatric cancer cell lines to identify multiple opportunities for drug repurposing: Primary screen for control Hh wild type fibroblast cells (AID 1347106). Further: nearly all actives have a fitted effect of over 55% in size. The essentials:
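Cells (500-1,000/well) in growth media were settled 5 h at 37 degrees C, then given compounds for 48 h. Viability was read as CellTiter-Glo luminescence. Primary runs used MIPE at 11 points (0.78 nM-46 µM) and NPC at 8 points (0.59 nM-46 µM); follow-ups used 11 points.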

Assay [15] in a line: qHTS of pediatric cancer cell lines to identify multiple opportunities for drug repurposing: Primary screen for MG 63 (6-TG R) cells (AID 1347105). Further: nearly all actives have a fitted effect of over 50% in size. The essentials:
as §1

Assay [16] is described as follows: qHTS of pediatric cancer cell lines to identify multiple opportunities for drug repurposing: Confirmatory screen for NB1643 cells (AID 1347109). Further: nearly all actives have a fitted effect of over 45% in size. The essentials: as §2
Assay [17] is described as follows: qHTS of pediatric cancer cell lines to identify multiple opportunities for drug repurposing: Confirmatory screen for A673 cells (AID 1347110).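 Further: cells exposed to compound for 48 h before the viability read; nearly all actives have a fitted effect of over 65% in size.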 The essentials: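 qHTS titration format: primary MIPE 0.78 nM-46 µM (11 pts), NPC 0.59 nM-46 µM; confirmation 11 pts. 48 h, CTG luminescence.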
Assay [18] is described as follows: qHTS of pediatric cancer cell lines to identify multiple opportunities for drug repurposing: Confirmatory screen for SK-N-MC cells (AID 1347111).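 Further: cells exposed to compound for 48 h before the readout; nearly all actives have a fitted effect of over 70% in size.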 The essentials:
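Seed 500-1,000 cells/well; rest 5 h at 37 degrees C. Pin-transfer compounds, 11-point titration. Incubate 48 h. Add CellTiter-Glo, 15 min RT, read luminescence.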

A short description of assay [19]: qHTS of pediatric cancer cell lines to identify multiple opportunities for drug repurposing: Confirmatory screen for BT-12 cells (AID 1347112). Further: nearly all actives have a fitted effect of over 55% in size. The essentials:
as §2

Assay [20] can be described thus: qHTS of pediatric cancer cell lines to identify multiple opportunities for drug repurposing: Confirmatory screen for LAN-5 cells (AID 1347113). Further: nearly all actives have a fitted effect of over 65% in size. The essentials: as §2
Potency means the concentration at half of the fitted maximal effect.

In the case of `Clc1ccc(C(c2ccc(Cl)cc2)n2cc[n+](CC(OCc3ccc(Cl)cc3Cl)c3ccc(Cl)cc3Cl)c2)cc1` (configuration not stated), the Potency in [1] was 21.7 µM (active); in assay [2] it was 23.5 µM (active); in [3], 11.8 µM (active); in assay [4], 23.5 µM (active); in assay [5], 18.7 µM (active); in assay [6], 21.7 µM (active). The Potency was 23.5 µM (active) in [7]; 17.2 µM (active) in assay [8]; 33.2 µM (active) in [9]; 18.7 µM (active) in [10]; 18.7 µM (active) in assay [11].
Regarding `O=C(CCc1ccc(O)cc1)c1c(O)cc(O)cc1O[C@@H]1O[C@H](CO)[C@H](O)[C@H](O)[C@H]1O`, the Potency entry in assay [1], in assay [12], in assay [3], in [13], in assay [6] and in [7] was “inactive” each time. Moreover, the Potency result in [8], in assay [9], in [14], in assay [10] and in assay [11] was “inactive” in each case. Also, the Potency in assay [4] was 26.4 µM (active).
Take `O=C1C(Cl)=C(NCCN2CCOCC2)C(=O)c2ncccc21`: the Potency is 3.43 µM (active) in assay [1]; 5.9 µM (active) in assay [12]; 2.35 µM (active) in [3]; 7.64 µM (active) in assay [13]; 9.35 µM (active) in [4]; 8.33 µM (active) in assay [5]. In addition, the Potency was 3.43 µM (active) in assay [6]; 2.35 µM (active) in assay [7]; 9.68 µM (active) in assay [8]; 5.9 µM (active) in assay [9]; 18.7 µM (active) in assay [15]; 11.8 µM (active) in [14]. The Potency in assay [10] was 8.33 µM (active); in assay [11], 4.69 µM (active); in [16], 4.14 µM (active); in assay [17], 2.08 µM (active); in assay [18], 1.04 µM (active); in assay [19], 2.61 µM (active). Moreover, the Potency in assay [20] is 2.93 µM (active).
For `CCN(CC)C(=O)c1ccc(O)c(OC)c1`, the Potency result in [1], in [2], in assay [3], in assay [13], in assay [4] and in assay [5] was “inactive” in each case. Further, the Potency entry in [6], in [7], in assay [8], in [9], in [15] and in assay [14] was “inactive” throughout. Also, the Potency entry in [10] and in [11] was “inactive” in each case.
Turning to `O=c1cc(N2CCOCC2)oc2c(-c3cccc4c3sc3ccccc34)cccc12`, the Potency in assay [1] is 21.7 µM (active); in assay [2] it was 8.33 µM (active); in assay [3], 18.7 µM (active); in [4] it was 5.26 µM (active); in [5], 14.8 µM (active); in [6], 24.3 µM (active). Further, the Potency in assay [7] is 18.7 µM (active); in assay [8], 7.69 µM (active); in assay [9], 13.2 µM (active); in [15] it was 14.8 µM (active). The Potency entry in assay [13] and in assay [14] was “inactive” each time.
Take `O=C(CCN1CCN(C(=O)OCc2cc(Cl)cc(Cl)c2)CC1)c1ccc2[nH]c(=O)oc2c1`: the Potency result in [1], in assay [2], in [7], in assay [8], in assay [9] and in [15] was “inactive” throughout. The Potency entry in [14] and in assay [10] was “inactive” throughout.
Turning to `O=C1C[C@@H](c2ccc(O)cc2)Oc2cc(O)cc(O)c21`, the Potency entry in [1], in assay [2], in assay [4], in assay [5], in assay [7] and in assay [8] was “inactive” throughout. For the same molecule, the Potency result in assay [9], in assay [15], in assay [14], in assay [10] and in [11] was “inactive” throughout.
